Measured values published in PubChem BioAssay (NCI).
Several values for one entry are separate records, joined by “and”; a condition that tells them apart may be missing. Equal values may be shown once. Compounds without any hit were thinned out: in the full panel of roughly 83,000, 20% have a hit.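 Growth was measured after 48 h exposure to one concentration of compound in 96-well plates. Values under 10 count as active.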 Activity calls are given as the source filed them.

tested on: MDA-MB-435 melanoma; assay: NCI-60 one-dose screen, 48 h (100 = growth as untreated, 0 = no growth, -100 = all killed); details: 4.75 µM
Method: Growth inhibition of the MDA-MB-435 human Melanoma tumor cell line is measured as a screen for anti-cancer activity. Cells are grown in 96 well plates and exposed to the test compound for 48 hours. Compounds are tested at a single concentration, which is 10^-5 M for most compounds. The reported endpoint is percent growth (GI% or GIPRCNT), where numbers from 0 - 100% represent growth inhibition, and numbers from -100% - 0 represent cell death. For example, a value of 40 represents 60% growth inhibition. A value of 0 means no net growth occurred over the course of the experiment. A value of -40 indicates 40% of cells at the beginning of the experiment died by the end of the experiment. A value of -100 means all cells are dead at the end of the experiment.
NCI-60 Human Tumor Cell Lines Screen was performed using the standard one-dose NCI protocol, which is described in more detail at https://dtp.cancer.gov/discovery_development/nci-60/default.htm.
Compounds with GIPRCNT values below 10 were considered active. Activity score was based on GIPRCNT using the following formula: […]
Score is 0 for GIPRCNT values of 100 or above, 50 for GIPRCNT values of 0, and 100 for GIPRCNT values of -100.

Structure (SMILES) | growth
CC(=O)OCC1OC([S-])C(OC(C)=O)C(OC(C)=O)C1OC(C)=O.[Au+].c1ccc(CN2[CH-]N(Cc3ccccc3)C(c3ccccc3)=C2c2ccccc2)cc1 | 4.71% (active)

same assay, conditions: 10 µM

Structure (SMILES) | growth
CC(=O)OCC1OC([S-])C(OC(C)=O)C(OC(C)=O)C1OC(C)=O.[Au+].c1ccc(CN2[CH-]N(Cc3ccccc3)C(c3ccccc3)=C2c2ccccc2)cc1 | 29.4% (inactive)
O=C(O)CCCc1ccc(N(CCCl)CCCl)cc1 | 102% (inactive) and 97.9% (inactive)

same assay, conditions: 10 µM unless noted

Structure (SMILES) | growth
Cc1c(C)c(N)c(C)c(C)c1N | 107% (inactive)
COC(=O)C1=CO[C@@H](C)[C@@H]2CN3CCc4c([nH]c5cc(OC)ccc45)[C@@H]3C[C@H]12 | 107% (inactive)
CCCC[C@H]1C(=O)O[C@H](C)[C@H](NC(=O)c2cccc(NC=O)c2O)C(=O)O[C@@H](C)[C@@H]1OC(=O)CC(C)C | 39% (inactive)
Oc1cc(N2CC2)c(O)cc1N1CC1 | 0.0051% (active)
NC(N)=NC(N)=Nc1ccc(Cl)cc1 | 101% (inactive)
CN(C)c1ccc(N)cc1 | 107% (inactive) and 43.4% (inactive)
N#Cc1ccc(Cl)cc1 | 117% (inactive)
Oc1ccccc1C=NCCN=Cc1ccccc1O | 108% (inactive)
C[C@]12CCC(=O)C[C@@H]1CC[C@@H]1[C@@H]2CC[C@]2(C)[C@@H](OC(=O)N(CCCl)N=O)CC[C@@H]12 | 25.9% (inactive)
O=Cc1cn(Cc2ccccc2)c2ccccc12 | 125% (inactive)
O=C(O)CNCP(=O)(O)O | 104% (inactive)
c1ccc2c(c1)sc1ccccc12 | 92.8% (inactive)
O=[N+]([O-])c1cc(Br)c(O)c(Br)c1 | 111% (inactive)
C[N+]1(C)CCCC1c1cccnc1 (stereo not given) | 108% (inactive)
Cc1ccc(S(=O)(=O)n2cc([C@@]3(O)C[C@H](CSC#N)OC3=O)c3ccccc32)cc1 | 63.3% (inactive)
CSc1cc(/C=C(\C)[C@@H]2C[C@@H]3O[C@]3(C)CCC[C@H](C)[C@H](O)[C@@H](C)C(=O)C(C)(C)[C@@H](O)CC(=O)O2)n(CCNC(=O)OC(C)(C)C)n1 | -19.8% (active)
Clc1ccc(COC(Cn2ccnc2)c2ccc(Cl)cc2Cl)c(Cl)c1 (stereo not given) | 8.47% (active) and 20.5% (inactive)
Cc1ccc(NC2=N[C@]34CC(=O)CC[C@]3(C)[C@H]3CC[C@]5(C)C(=O)CC[C@H]5[C@@H]3C[C@@H]4S2)c(C)c1 | 16.9% (inactive)

Structure (SMILES) | growth
CN1[C@@H](CC(=O)c2ccccc2)CCC[C@H]1CC(=O)c1ccccc1 | 97.5% (inactive)
CC[C@H](C)[C@H](NC(=O)c1ncccn1)C(=O)N(C)[C@H](C[C@@H](OC(C)=O)c1nc(C(=O)N[C@@H](Cc2ccccc2)C[C@H](C)C(=O)OC)cs1)C(C)C | -24.6% (active)
C[C@]12CC[C@H]3[C@@H](CC=C4c5nc(-c6ccc(Br)cc6)sc5CC[C@@]43C)[C@@H]1CC[C@@H]2O | 96.1% (inactive)
CO/N=C1\CC[C@]2(C)[C@H]3CC[C@]4(C)C(=O)CC[C@H]4[C@@H]3C[C@@H]3SC(N)=N[C@@]32C1 | 91.5% (inactive)
C[C@]12CC[C@@H](OC(=O)N(CCCl)N=O)C[C@@H]1CC[C@@H]1[C@@H]2CC[C@]2(C)C(=O)CC[C@@H]12 | 64.5% (inactive)
C/C(=N/OC(=O)N(C)C)c1ccc(Cl)c(Cl)c1 | 106% (inactive)
NC(=O)c1c(Br)c(Br)c(Br)c(Br)c1C(=O)O (tested in a mixture with another compound) | 92.5% (inactive) and 102% (inactive)
Cc1ccc(N2CCN(CCC#N)CC2)cc1 | 101% (inactive)
COc1ccc(/C=C(/C)[N+](=O)[O-])cc1OC | 14.8% (inactive) and 8.73% (active)
O=C(O)C(O)c1ccc(Cl)cc1 (stereo not given) | 105% (inactive) and 115% (inactive)
c1ccc(CCN2CCCCC2)nc1 | 100% (inactive)
CC(=O)OC1CC2(O)C(CCC3(C)C(c4ccc(=O)oc4)CCC32O)C2(C)CCC(OC3OC(CO)C(O)C(O)C3O)C=C12 (stereo not given) | -90.2% (active)
CNC(=O)O/N=C(\SC)C(=O)N(C)C | 116% (inactive)
O=c1c2ccccc2nc(-c2ccccc2Cl)n1-c1nnc(C(F)(F)F)s1 | 57.8% (inactive)
COc1cc2c(c(OC)c1OC)-c1ccc(O)cc1[C@@H](NC(C)=O)CC2 | -27.7% (active) and -47.4% (active)
OCCN=Cc1c[nH]c2ccccc12 | 103% (inactive)
O=S1(=O)OCCO1 | 98.2% (inactive)
CC[C@H](C)[C@H](NC(=O)[C@H]1CCCCN1C)C(=O)N(C)[C@H](CCc1nc(C(=O)N[C@@H](Cc2ccccc2)C[C@H](C)C(=O)O)cs1)C(C)C | -38.1% (active)

same assay, conditions: 75 µM

Structure (SMILES) | growth
O=C(O)CCCc1ccc(N(CCCl)CCCl)cc1 | 38.8% (inactive)
